Results from the supplement of paper PMC7411054.

What was measured:
Assay in all cases: phenotypically active (imaging signature differs from DMSO and reproducible) at any of 0.3-9 uM (binary (1 = active, 0 = inactive)); higher = active
Details in all cases: treatment time: 24 h
[1] = test system: A549-ACTB-RAB5A
Method in brief: (§1)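 Live-cell features were measured per well and normalised to solvent control wells after fifteen gene-edited A549, HepG2 and WPMY1 reporter lines had been treated for 24 h at 0.3, 1, 3 or 9 µM in four wells each. A condition was deviating when ≥3 of 4 wells sat beyond the 95th percentile of control Euclidean distances. It was reproducible when the median replicate Pearson correlation exceeded the 95th percentile of non-replicates. Phenotypic activity demanded both.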

[2] = test system: A549-CANX-COX4
Method in brief: as §1

[3] = test system: A549-GM130-SQSTM1
Method in brief: as §1

[4] = test system: A549-TP53BP1-CLTA
Method in brief: as §1

[5] = test system: A549-TUBA1B-RELA
Method in brief: as §1

[6] = test system: HepG2-ACTB-RAB5A
Method in brief: as §1

[7] = test system: HepG2-CANX-COX4
Method in brief: as §1

[8] = test system: HepG2-GM130-SQSTM1
Method in brief: as §1

[9] = test system: HepG2-TP53BP1-CLTA
Method in brief: as §1

[10] = test system: HepG2-TUBA1B-RELA
Method in brief: as §1

[11] = test system: WPMY1-ACTB-RAB5A
Method in brief: as §1

[12] = test system: WPMY1-CANX-COX4
Method in brief: as §1

[13] = test system: WPMY1-GM130-SQSTM1
Method in brief: as §1

[14] = test system: WPMY1-TP53BP1-CLTA
Method in brief: as §1

[15] = test system: WPMY1-TUBA1B-RELA
Method in brief: as §1

Measured: phenotypically active

C[C@](N)(Cc1ccc(O)c(O)c1)C(=O)O [methyldopa]
inactive: [1] 0 | [2] 0 | [3] 0 | [4] 0 | [5] 0 | [6] 0 | [7] 0 | [8] 0 | [9] 0 | [10] 0 | [11] 0 | [12] 0 | [13] 0 | [14] 0 | [15] 0

CC[C@H]1OC(=O)[C@H](C)[C@@H](O[C@H]2C[C@@](C)(OC)[C@@H](O)[C@H](C)O2)[C@H](C)[C@@H](O[C@@H]2O[C@H](C)C[C@H](N(C)C)[C@H]2O)[C@](C)(O)C[C@@H](C)C(=O)[C@H](C)[C@@H](O)[C@]1(C)O [Erythromycin]
inactive: [1] 0 | [2] 0 | [3] 0 | [4] 0 | [5] 0 | [6] 0 | [7] 0 | [8] 0 | [9] 0 | [10] 0 | [11] 0 | [12] 0 | [13] 0 | [14] 0 | [15] 0

CCN(CC)CCNC(=O)c1cc(Cl)c(N)cc1OC [metoclopramide]
inactive: [1] 0 | [2] 0 | [3] 0 | [4] 0 | [5] 0 | [6] 0 | [7] 0 | [8] 0 | [9] 0 | [10] 0 | [11] 0 | [12] 0 | [13] 0 | [14] 0 | [15] 0

CC1=Nc2ccc(Cl)cc2S(=O)(=O)N1 [diazoxide]
inactive: [1] 0 | [2] 0 | [3] 0 | [4] 0 | [5] 0 | [6] 0 | [7] 0 | [8] 0 | [9] 0 | [10] 0 | [11] 0 | [12] 0 | [13] 0 | [14] 0 | [15] 0

O=C(O)[C@H](Cc1c[nH]c2ccccc12)N1C(=O)c2ccccc2C1=O
inactive: [1] 0 | [2] 0 | [3] 0 | [4] 0 | [5] 0 | [6] 0 | [7] 0 | [8] 0 | [9] 0 | [10] 0 | [11] 0 | [12] 0 | [13] 0 | [14] 0 | [15] 0

CNC(=O)COC(=O)N1CCC(CCc2ccc(Cl)cc2)CC1
inactive: [1] 0 | [2] 0 | [3] 0 | [4] 0 | [5] 0 | [6] 0 | [7] 0 | [8] 0 | [9] 0 | [10] 0 | [11] 0 | [12] 0 | [13] 0 | [14] 0 | [15] 0

O=C(O)CCc1ccccc1 [Hydrocinnamic acid]
inactive: [1] 0 | [2] 0 | [3] 0 | [4] 0 | [5] 0 | [6] 0 | [7] 0 | [8] 0 | [9] 0 | [10] 0 | [11] 0 | [12] 0 | [13] 0 | [14] 0 | [15] 0

CC1(C)[C@@H](O)CC[C@]2(C)[C@H]3C(=O)C=C4[C@@H]5C[C@@](C)(C(=O)O)CC[C@]5(C)CC[C@@]4(C)[C@]3(C)CC[C@@H]12 [Glycyrrhetinic Acid]
inactive: [1] 0 | [2] 0 | [3] 0 | [4] 0 | [5] 0 | [6] 0 | [7] 0 | [8] 0 | [9] 0 | [10] 0 | [11] 0 | [12] 0 | [13] 0 | [14] 0 | [15] 0

CCCCCCCCCN1C[C@H](O)[C@@H](O)[C@H](O)[C@H]1CO [N-Nonyldeoxynojirimycin]
inactive: [1] 0 | [2] 0 | [3] 0 | [4] 0 | [5] 0 | [6] 0 | [7] 0 | [8] 0 | [9] 0 | [10] 0 | [11] 0 | [12] 0 | [13] 0 | [14] 0 | [15] 0

Cc1cnc(C(=O)NCCc2ccc(S(=O)(=O)NC(=O)NC3CCCCC3)cc2)cn1 [glipizide]
inactive: [1] 0 | [2] 0 | [3] 0 | [4] 0 | [5] 0 | [6] 0 | [7] 0 | [8] 0 | [9] 0 | [10] 0 | [11] 0 | [12] 0 | [13] 0 | [14] 0 | [15] 0

C#CCN(C)Cc1ccccc1 [pargyline]
inactive: [1] 0 | [2] 0 | [3] 0 | [4] 0 | [5] 0 | [6] 0 | [7] 0 | [8] 0 | [9] 0 | [10] 0 | [11] 0 | [12] 0 | [13] 0 | [14] 0 | [15] 0
